Screens (PubChem BioAssay)
TEAD-YAP block – TEAD-YAP interaction inhibition, primary screen, TEAD-YAP interaction inhibitor project, luminescence, HEK-TIYL cells; AID 1259422, 2018; TEAD-Gal4/YAP UAS-luciferase luminescence; inhibition, % at 9.12 µM; 640,000 tested, 1.4% active; in the data active means inhibition above about 32%;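 further: 0% = median of test compound wells and 100% = reference inhibitor wells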
GPR151 ag – activators of human GPR151, primary screen, cell-based, PathHunter beta-arrestin, luminescence; G-protein coupled receptor 151 (Homo sapiens), Q8TDV0; PathHunter beta-arrestin GPR151 cells; activation, % at 11.2 µM; 650,000 tested, 1% active; AID 1508602, 2020; in the data active means activation above about 4.9%;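 further: 0% = median of compound wells and 100% = cells with positive control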
FBW7 act – FBW7 E3 ligase activators, primary screen, biochemical, AlphaScreen, human | F-box/WD repeat-containing protein 7 (Homo sapiens), Q969H0 | AlphaScreen FBW7–phospho-cyclin E peptide binding, activator screen | normalized activity (activation), % at 26.1 µM | 650,000 tested, 0.13% active | AID 1259310, 2017; in the data active means normalized activity above about 1.9%;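 further: purified mutant Fbw7 with reduced substrate affinity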
MITF primary – MITF inhibitors, primary screen, biochemical, AlphaScreen, human | Microphthalmia-associated transcription factor (Homo sapiens), O75030 | AlphaScreen MITF homodimerization, bead proximity signal | inhibition, % at 2.6 µM | 650,000 tested, 0.91% active; in the data active means inhibition above about 50%;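 further: 0% = vehicle wells with protein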
Active calls of the source: *. A selection: hits, their analogues and other compounds. The true share with any hit is near 3.4%.

SMILES	TEAD-YAP block	GPR151 ag	FBW7 act	MITF primary
COC(=O)c1cc(S(=O)(=O)NCc2ccccc2Cl)c[nH]1	0.1	0.0	0.0	12.9
COc1ccc2oc(C)c(C(=O)c3oc4ccccc4c3N)c2c1	34.1*	-0.5	0.0	-2.8
c1cncc(CNc2nc(NC3CC3)c3ncn(-c4ccsc4)c3n2)c1	39.9*	0.5	-0.1	7.1
Cc1ccc(C(=O)Cn2c3ccccc3n3nc(C)nc23)cc1	46.7*	-0.5	0.0	0.3
CC(C)C(NC(=O)OC(C)(C)C)C(=O)N1CCCC1C(N)=O (stereo not drawn)	9.3	-0.5	2.0*	8.7
COc1ccc(C(=O)c2cc([N+](=O)[O-])ccc2N2CCN(C)CC2)cc1	49.1*	-0.6	1.0	15.1
NC(=O)c1cccc(-c2csc3ccccc23)c1	-5.3	-1.0	0.1	-4.4
CCOc1ccc(/C=C/C(=O)Nc2ccccc2F)cc1	90.5*	-9.3	0.2	-2.0
CC(=O)NC(c1ccc(C(C)C)cc1)c1cc([N+](=O)[O-])c2cccnc2c1O (stereo not drawn)	7.4	0.2	-0.5	7.0
CC(C)C(NC(=O)CN(c1ccccc1Br)S(C)(=O)=O)C(C)C	-13.6	-0.3	2.4*	21.5
CC(C)c1ccc(Nc2nccn3c(-c4ccc(O)cc4)cnc23)cc1	-9.9	2.5	0.9	5.0
CC(Oc1ccc2c(c1)OCO2)C(=O)NNC(=O)Nc1cccc(Cl)c1Cl (stereo not drawn)	5.2	-0.4	0.0	-18.0
CCc1ccc(C(=O)Nc2nc3ccccc3s2)cc1	50.5*	-4.5	-0.1	-2.0
Cc1cc([N+](=O)[O-])nn1CC(=O)NCc1ccc(F)cc1C(F)(F)F	44.3*	-0.7	-0.1	9.6
COc1ccc(S(=O)(=O)N2CCN(c3cc(-n4ccnc4)ncn3)CC2)c(C)c1C	56.5*	0.6	-0.1	-13.8
CC(C)(O)C(=O)NNC(=O)Nc1ccc(Br)cc1	-7.1	-0.5	0.3	12.5
Cc1nc2c(c(=O)[nH]1)CN(Cc1ccco1)CC2	-9.5	0.9	-0.2	7.9
CC(C)N(CCNc1nc(Nc2ccc(N3CCOCC3)cc2)nc2c1ncn2-c1ccsc1)C(C)C	38.9*	-1.6	-0.2	-1.7
Cc1cc(NCCN2CCOCC2)nc(-c2cccc(N)c2)n1	2.4	1.3	0.2	8.4
COc1ccc(N2CCN(Cc3cccc(Cl)c3)C2=O)cc1	-12.9	-0.3	0.0	0.7
COc1cc(Nc2nc(C)cc(Nc3ccccc3)n2)cc(OC)c1OC	46.0*	2.7	0.1	5.2
CCOc1ccc(-n2c(-c3ccccc3)c[n+]3c2CCCCC3)cc1	65.6*	-0.6	0.1	19.2
CC(=O)N1CCC2(CC1)OCc1cc(-c3ccccc3CO)ccc1O2	-1.4	-0.6	0.1	10.3
COc1ccc(CCNc2nc(Nc3cccc(N(C)C)c3)ncc2C)cc1	15.6	2.7	-0.3	2.3
COc1ccc(CCNC(=O)NC2CC(=O)N(c3cccc(F)c3)C2)cc1 (stereo not drawn)	-2.7	1.2	0.0	-3.2
SMILES	TEAD-YAP block	GPR151 ag	FBW7 act	MITF primary
O=S(=O)(NCc1ccccc1)c1cccc(S(=O)(=O)c2ccccc2)c1	-2.2	3.2	0.0	-9.8
O=S(=O)(NCC1CCCO1)c1ccc(Br)cc1 (stereo not drawn)	1.0	-1.2	0.0	13.8
O=C1CCCN1CCCNc1nc(NC2CCN(Cc3ccccc3)CC2)nc2c1ncn2-c1ccsc1	36.0*	0.2	-0.3	-5.0
CN1CCN(Cc2ccc(Oc3ncccn3)cc2)CC1CCO (stereo not drawn)	18.5	-0.3	-0.1	0.0
CCOC(=O)c1c(NC(=O)c2nn3c(C(F)(F)F)cc(-c4ccccc4)nc3c2Br)sc2c1CCC2	5.0	0.9	0.0	1.7
c1ccc(OCCNc2nc(Nc3ccc(N4CCOCC4)cc3)nc3c2ncn3-c2ccsc2)cc1	-1.0	-1.5	0.0	16.7
O=C(/C=C\Nc1ccccn1)c1ccccc1	41.3*	-5.8	0.0	14.1
CC(=O)c1ccc(NC(=O)c2scc3c2CCCC3)cc1	72.4*	-0.2	0.2	3.5
Nc1ccc(C(=O)Nc2ccc(N)cc2N)cc1	9.2	3.9	-0.4	3.7
CC1=NN(c2ccc(S(N)(=O)=O)cc2)C(=O)/C1=C\c1ccccc1Cl	4.0	-2.0	-0.4	17.0
Oc1ccc(Nc2nccn3c(-c4ccc(F)cc4)cnc23)cc1	52.6*	-0.5	0.0	-16.5
COc1ccccc1C1SCCN1S(=O)(=O)c1ccc([N+](=O)[O-])cc1 (stereo not drawn)	5.9	0.6	4.4*	2.2
Cc1cccc(C(=O)Nc2nc3ccccc3[nH]2)c1	32.1*	-5.4	0.1	7.1
